Screens deposited in PubChem by several laboratories.
Most compounds without a hit are left out; they make up all but 2.8% or so of the library.
LGR2 antag: Drosophila LGR2 receptor signaling inhibition | HEK293 LGR2, CRE-luciferase, bursicon-stimulated, 4 h | inhibition, % at 9.99 µM | 380,000 compounds, 0.35% hits | AID 720647;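 active = drop in luminescence signal, shown as inhibition above about 50% in the replicate tests, limit read from the data, passing the limit was not always enough; inconclusive = probably only some replicates passing the limit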;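 note: agonist challenge used bursicon conditioned medium at about half maximal strength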
EWS-Fli block: inhibitors of EWS/Fli oncoprotein transcriptional activity | A673 NR0B1-luciferase reporter, viability-normalised | inhibition, % at 12.6 µM | 350,000 compounds, 0.67% hits | AID 651661;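 active = mean inhibition of at least 50% after viability correction, with every replicate also passing that limit; inconclusive = mean reaches 50% but only one of two replicates passes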;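 note: firefly luciferase signal divided by Alamar Blue viability fluorescence both relative to DMSO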
TROY signal inh: inhibitors of TROY-dependent NF-kB signaling; Q293 LMP1-TROYcd NF-kB luciferase reporter, 4 h; inhibition, % at 10 µM; 360,000 compounds, 0.98% hits; AID 1347056;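 active = compounds whose plate-normalised and pattern-corrected inhibition of the luciferase reporter signal at the single screening dose is 50% or more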
PAX8 reporter: PAX8 transcriptional activity inhibition; inhibition, % at 12.6 µM; AID 652154; RMG-I TPO-luciferase reporter, SteadyGlo, 24 h; 360,000 compounds, 1.2% hits;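 active = mean replicate inhibition at least 60% with every replicate also reaching 60%; inconclusive = only one of the two criteria is met; inactive = mean below 60% and not all replicates reaching 60%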;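 note: luciferase light reporting Pax8 driven TPO promoter activity; plate controls were median of neutral control wells for no effect and mitoxantrone controls for full effect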
TWEAK-Fn14 inh: inhibitors of TWEAK-Fn14 interaction signaling | inhibition, % at 10 µM | 360,000 compounds, 2% hits | TWEAK-stimulated Fn14 reporter cells, luciferase luminescence, 8 h | AID 1159606; in the data active = inhibition above about 50%
DNA binding: small molecule DNA binding by fluorescence polarization. AID 720586. shares compounds with EWS-Fli block. salmon sperm DNA acridine orange fluorescence polarization. 640 compounds, 2% hits. AC35, µM (titrated, usually from 68 µM), for inactives: at the top dose activity change, negative = DNA binding;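 active = fitted curve reaches a 35% signal fall AC35 below twice the sample's top valid tested dose, actives reach about 48 µM in these data; inactive = the rest, including activity in the rising direction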;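 note: lower polarization ratio signals compound binding to DNA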
* marks the source's active call; other numbers are inactive results; u = inconclusive; x = not tested or not shown; ! = not active in a repeat; [ ] = remark or other dose.

SMILES | LGR2 antag | EWS-Fli block | TROY signal inh | PAX8 reporter | TWEAK-Fn14 inh | DNA binding
O=C(CN1CCOCC1)NCC[C@@H]1CC[C@@H](NC(=O)c2ccc3c(c2)OCO3)[C@H](CO)O1 | 0 | -8 | x | -3 | x | x
Cc1ccsc1C(=O)OCC(=O)NCCC1=CCCCC1 | -30 | 65* | -51 | -27 | -19 | -5%
COc1ccc(C[C@H]2CN3C(=NC[C@@H]3C(C)C)N2CCNC(=O)CCC2CCCCC2)cc1 | -28 | 7 | 9 | -3 | -11 | x
Cc1nn(-c2ccccc2)c(C)c1-c1cc(C(=O)N/N=C/c2ccc(O)cc2)[nH]n1 | 7 | -5 | 22 | 52 | 4 | x
Cc1ccc(S(=O)(=O)Nc2ccc3c(c2)C(=O)N([C@H](C)CO)C[C@H](C)[C@@H](CN(C)CC2CCCCC2)O3)cc1 | 0 | -4 | x | 2 | x | x
COC(=O)C(CC#Cc1ccc2c(c1)[C@]1(C(=O)N2)[C@H](c2ccc(OCCO)cc2)N2[C@H](c3ccccc3)[C@H](c3ccccc3)OC(=O)[C@H]2[C@@H]1C(=O)N1CCN(c2ncccn2)CC1)C(=O)OC | x | 76* | x | -22 | x | 3%
COc1ccc(CN(C)C[C@@H]2OCCCC[C@@H](C)Oc3ccc(NS(=O)(=O)c4ccc(F)cc4)cc3C(=O)N([C@H](C)CO)C[C@H]2C)cc1 | 1 | -19 | x | -17 | x | x
CCc1ccc(N2C=C(C(=O)OC)C(c3ccc(OC)cc3)C(C#N)=C2N)cc1 (stereo not given) | 14 | 54* | x | 3 | x | -8%
Cc1nc(SCc2nc3ccc(Cl)cc3[nH]2)c2oc3ccccc3c2n1 | x | -23 | 17 | 14 | -13 | x
CO[C@@H](CN(C)S(=O)(=O)c1cn(C)cn1)[C@H](C)CN(C(=O)Nc1ccc(F)cc1)[C@@H](C)CO | -5 | -8 | x | x | x | x
COc1ccc(S(=O)(=O)N2CC[C@@H]3[C@H](CO)Nc4ccc(-c5ccc(C#N)cc5)cc4[C@@H]32)cc1 | 1 | 57* | x | 51 | x | 5%
COc1ccc(NC(=O)c2cc3ccccc3oc2=O)cc1 | 76* | 76* | 74* | -8 | 100* | -11%
Cc1ccc(S(=O)(=O)Nc2ccc3c(c2)C(=O)N([C@@H](C)CO)C[C@@H](C)[C@H](CN(C)Cc2ccc(C(F)(F)F)cc2)OCCCC[C@H](C)O3)cc1 | 31 | 69* | x | 106* | x | -21%
Cc1noc(C)c1NC(=O)Nc1ccc2c(c1)C(=O)N([C@@H](C)CO)C[C@@H](C)[C@H](CN(C)Cc1ccncc1)OCCCC[C@H](C)O2 | x | -4 | x | -3 | x | x
COc1ccc(C(=O)OCC(=O)Nc2ccc(Cl)c(C(F)(F)F)c2)c(OC)c1OC | 2 | 73* | 39 | -7 | 40 | 6%
C[C@@H]1CN([C@H](C)CO)C(=O)c2cccc(NS(=O)(=O)c3ccccc3)c2O[C@H]1CN(C)Cc1ccc(Oc2ccccc2)cc1 | 2 | -6 | x | 4 | x | x
O=S(=O)(CC(CN1CCOCC1)N1CCOCC1)c1ccccc1 (stereo not given) | -25 | -14 | 3 | -10 | 0 | x
COC(=O)c1cccc(NC(=O)NC(=O)c2ccccc2Cl)c1 | -2 | 86* | -17 | 30 | -14 | -13%
COCCn1c(C)cc(C2=NNC(=Nc3ccc(Cl)cc3Cl)SC2)c1C | x | x | -10 | x | 8 | x
O=C(Nc1cccc(C(=O)O)c1)Nc1cccc2ccccc12 | -6 | 6 | -42 | 1 | -23 | x
FC(F)Oc1ccc(-c2c[n+]3c(n2-c2ccccc2)CCCCC3)cc1 | -1 | 18 | -1 | 7 | 1 | x
CO[C@H]1CN(C)C(=O)c2cc(NC(=O)NC(C)C)ccc2OC[C@H](C)N(Cc2ccc(-c3ccccn3)cc2)C[C@H]1C | 5 | 2 | x | x | x | x
CCOc1ccc(-c2cc(CCCC(=O)NCc3ccc(C)cc3)no2)cc1 | 19 | 61* | -27 | -1 | 3 | -9%
N#Cc1cccc(-c2ccc(C3[C@@H]4CN(C(=O)Cc5ccncc5)C[C@H]3N4)cc2)c1 (stereo not given in full) | 5 | 78*! | x | -4 | x | -4%
COC(=O)C[C@@H]1CC[C@@H]2[C@@H](COc3ccc(NC(=O)Nc4ccc(C#N)cc4)cc3C(=O)N2C)O1 | -7 | 78* | x | -5 | x | 12%
SMILES | LGR2 antag | EWS-Fli block | TROY signal inh | PAX8 reporter | TWEAK-Fn14 inh | DNA binding
N#C[C@H]1[C@H](c2ccc(C#Cc3ccccc3F)cc2)[C@@H](CO)N1C(=O)C1CCOCC1 | 43 | 67* | x | 75* | x | -9%
CCOC(=O)C1(C)CCN1C(=O)c1ccccc1OC(F)(F)F (stereo not given) | 0 | -6 | -9 | -6 | -16 | x
NC(Cc1ccc(C(F)(F)F)cc1)c1csc(NC(=O)Nc2ccccc2Cc2ccccc2)n1 (stereo not given) | 0 | 56* | -12 | -7 | 22 | -9%
COc1cccc(Sc2ccccc2/C=N/NC(N)=O)c1 | 8 | 54* | 11 | 32 | 0 | -14%
COC(=O)C[C@@H]1CC[C@H]2[C@H](COc3ccc(NC(=O)Nc4ccc(C#N)cc4)cc3C(=O)N2C)O1 | 18 | 87* | x | -2 | x | 5%
CN(C)C(=O)c1ccc(N=Nc2c(O)c3ccccc3[nH]c2=O)cc1 | 8 | -14 | -11 | 11 | 19 | x
Cc1cc(C(=O)Nc2ccc3c(c2)C(=O)N(C)[C@@H]2CC[C@@H](CC(=O)NCc4ccc(-c5ccccc5)cc4)O[C@@H]2CO3)no1 | 4 | 6 | x | 35 | x | x
CCCc1cc(=O)oc2c3c(c4c(c12)OC(C)(C)C=C4)OC(C)C(C)C3O (stereo not given) | x | 73* | 5 | x | -15 | 2%
C[C@@H]1CN([C@@H](C)CO)C(=O)Cc2cc(N(C)C)ccc2O[C@@H]1CN(C)Cc1ccccc1 | 5 | 55* | x | 21 | x | -10%
CN1c2ccc(-c3ccc(C#N)cc3)cc2[C@H]2[C@H](CCN2S(=O)(=O)c2cccc(F)c2)[C@H]1CO | 30 | 60* | x | u | x | -12%
Cc1ccc(NC(=O)c2ccc(OCC3CCCO3)cc2)nc1 (stereo not given) | -27 | -5 | -25 | -138 | 24 | x
O=C1CC(c2ccc3c(c2)OCCO3)Oc2ccccc21 (stereo not given) | -62 | x | 1 | -268 | -11 | x
O=C(O)c1ccc(N/N=C/c2ccncc2)cc1 | 1 | -32 | 1 | -33 | 35 | x
C[C@@H]1CN([C@H](C)CO)C(=O)c2cc(NC(=O)Nc3ccccc3)ccc2O[C@@H](C)CCCCO[C@H]1CN(C)S(=O)(=O)c1cn(C)cn1 | 7 | -7 | x | -15 | x | x
CC(C)(C)C(=O)Cn1ncc(Cl)c(Cl)c1=O | x | 75* | 3 | 57 | 97* | -4%
